IMPase Li inh: qHTS Assay for Identifying the Cell-Membrane Permeable IMPase Inhibitors: Potentiation with Lithium. CHO-M1 cells, IP1 TR-FRET (IP-One), carbachol + lithium. Potency, µM (top dose mostly 59.4 µM), inactives show top-dose activity, negative = IMPase inhibition, most hits filed as inhibitors. hit rate 0.35% among 210,000. AID 1457, 2008;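 note: IP1 builds up when IMPase is blocked and the TR-FRET signal falls; potency is the fitted concentration of half-maximal effect; plate controls were basal vehicle for no effect and high inhibitor control for full effect; nearly all actives have a fitted effect of over 50% in size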
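CHO-M1, 2000 cells/well, 16–30 h culture; cpd + low Li+, 30 min 37C; lysis with d2-IP1/Eu-anti-IP1 Ab, 10 min RT; TR-FRET 665/620 ratio and 620 channel; AC50 via Hill.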
PNC inhibitor: High Content Assay for Compounds that inhibit the Assembly of the Perinucleolar Compartment. PC3M PTB-GFP, PNC prevalence imaging, 16 h; stronger effect = lower value. activity change (PNC), negative = inhibition, % at 10 µM. hit rate 3.1% among 140,000;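 active = readout at or below -70, meaning at least 70% loss of cells showing the perinucleolar compartment, a nuclear body marking cancer cells; inconclusive = readout between -30 and a set limit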;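 note: plate controls were DMSO wells for no effect and camptothecin positive control wells for full effect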
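Read-out is percentage of cells bearing a perinucleolar compartment, from automated 20x imaging of fixed, Hoechst-stained PC3M PTB-GFP cells. Cells were seeded 4 h, then exposed 16 h to compound (23 nl of library stock) in duplicate plates.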
HPGD inh: qHTS Assay for Inhibitors of HPGD (15-Hydroxyprostaglandin Dehydrogenase); AID 894, 2007; purified HPGD, NADH fluorescence kinetic, PGE2 substrate; Potency, µM, for inactives: at the highest dose activity change, negative = inhibition, usual class: inhibitors; 15-hydroxyprostaglandin dehydrogenase [NAD(+)] (Homo sapiens), P15428; hit rate 4.3% among 150,000; active = well fitted inhibition curve with a large enough effect, not every such curve was filed as active; inconclusive = small, poorly fitted or top-dose-only effect, or another doubt; inactive = no such curve, though single readings can be large or run the other way; note: potency is the fitted concentration of half-maximal effect
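20 nM HPGD preincubated 15 min at room temperature with compound in 50 mM Tris-HCl pH 8, 0.01% Tween 20. Started with 1 mM NAD+ and 30 uM prostaglandin E2; NADH fluorescence (360/450 nm) read 5 times over 30-s intervals, last minus first.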
IMPase inh: qHTS Assay for Identifying the Cell-Membrane Permeable IMPase Inhibitors; CHO-M1 cells, IP1 accumulation, HTRF TR-FRET ratio; inhibition (IP1 accumulation), % at 46.1 µM; Inositol monophosphatase 1 (Rattus norvegicus), P97697; 120,000 tested, under 10 active; AID 901, 2007; active = well fitted curve in the direction sought with a large enough effect in the signal ratio, not every such curve was filed as active; inconclusive = small, poorly fitted or top-dose-only effect, or a change in a side signal; inactive = no such curve, though single readings can be large or run the other way; the % refers to the signal ratio;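 note: cells stimulated with carbachol in lithium chloride buffer; plate controls were DMSO basal wells for no effect and reference inhibitor wells for full effect; higher means more IMPase inhibition seen as more IP1 and lower FRET ratio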
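The IP-One HTRF competitive assay in carbachol-stimulated CHO-M1 cells quantifies cellular IP1. Compounds spanned up to 46 uM final, and activity is expressed as AC50 from concentration-response fits of the ratio and donor data.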
ALDH1A1 inh: qHTS Assay for Inhibitors of Aldehyde Dehydrogenase 1 (ALDH1A1) | Aldehyde dehydrogenase 1A1 (Homo sapiens), P00352 | Purified ALDH1A1, NADH fluorescence, propionaldehyde substrate | hit rate 7.3% among 220,000 | Potency, µM (top dose mostly 75.3 µM), for inactives: at the highest dose activity, negative = inhibition, actives largely listed as inhibitors | AID 1030, 2008; active = well fitted inhibition curve with a large enough effect, not every such curve was filed as active; inconclusive = small, poorly fitted or top-dose-only effect, or another doubt; inactive = no such curve, though single readings can be large or run the other way;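 note: potency is the fitted concentration of half-maximal effect; plate controls were no enzyme wells and a reference inhibitor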
12-hLO inh: qHTS Assay for Inhibitors of 12-hLO (12-human lipoxygenase). Polyunsaturated fatty acid lipoxygenase ALOX12 (Homo sapiens), P18054. hit rate 0.12% among 150,000. purified 12-hLO, xylenol orange hydroperoxide absorbance. Potency, µM (titrated, usually from 57.1 µM), for inactives: at the top dose activity change, negative = inhibition, most hits filed as inhibitors; note: potency is the fitted concentration of half-maximal effect; nearly all actives have a fitted effect of over 55% in size
Target sequence (P18054 whole entry, looked up): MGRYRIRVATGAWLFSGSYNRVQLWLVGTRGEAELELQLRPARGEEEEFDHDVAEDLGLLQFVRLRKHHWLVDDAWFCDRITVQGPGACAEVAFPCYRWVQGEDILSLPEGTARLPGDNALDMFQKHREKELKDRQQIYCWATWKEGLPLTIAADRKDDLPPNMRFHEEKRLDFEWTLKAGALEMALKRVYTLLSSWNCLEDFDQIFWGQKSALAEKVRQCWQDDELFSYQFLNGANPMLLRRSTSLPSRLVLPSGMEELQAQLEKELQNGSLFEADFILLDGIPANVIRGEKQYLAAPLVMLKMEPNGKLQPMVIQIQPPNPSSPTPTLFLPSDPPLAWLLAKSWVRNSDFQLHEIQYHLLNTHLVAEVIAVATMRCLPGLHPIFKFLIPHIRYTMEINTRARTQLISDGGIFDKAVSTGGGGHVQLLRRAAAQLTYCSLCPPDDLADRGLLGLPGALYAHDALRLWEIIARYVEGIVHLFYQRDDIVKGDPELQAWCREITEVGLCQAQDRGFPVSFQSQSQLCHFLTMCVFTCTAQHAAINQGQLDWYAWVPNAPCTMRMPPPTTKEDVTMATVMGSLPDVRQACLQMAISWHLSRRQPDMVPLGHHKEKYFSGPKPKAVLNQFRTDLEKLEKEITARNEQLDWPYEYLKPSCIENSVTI
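Lipoxygenase turnover measured by absorbance at 573 and 405 nm after Fe-XO development. Human 12hLO 150 nM, arachidonate 40 uM, pH 7.0 Hepes buffer with detergent; 15 min compound preincubation, 30 min reaction.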
The depositor's hits bear a star; ? = inconclusive; · = not tested or not shown; [ ] = remark or other dose. The list is not random: actives were taken first. Their share in the collection is about 11%. Unless noted, calls come from the whole dose curve; as a rule, active = well fitted curve in the direction sought with a large enough effect; inconclusive = small, poorly fitted or top-dose-only effect, or another doubt; inactive = no such curve, though single readings can be large; an effect the other way counts as inactive or inconclusive. Unless noted, % is set by controls: 0 for no effect and ±100 for the full control effect.

SMILES	IMPase Li inh	PNC inhibitor	HPGD inh	IMPase inh	ALDH1A1 inh	12-hLO inh
CCOc1ccccc1CNC(=O)c1cc2oc3ccccc3c2n1C	0%[38.3 µM]	22	?	3	?	3%
COCCn1c(SCC(=O)N2CCCCC2)nc2ccccc2c1=O	25%[38.3 µM]	20	-23%	3	10µM*	-4%
CN1CCN(c2ncc3nc(-c4ccc(Cl)cc4)c(=O)n(Cc4cccs4)c3n2)CC1	29%	·	·	·	-2%	·
N[C@@H]1[C@@H]2[C@@H]3C[C@H]4N(CC[C@@]14C(=O)C(=O)O)CC3=CCO[C@@H]2CC(=O)O	-1%	·	0%	·	1%[13.5 µM]	1%[11.4 µM]
O=C(CSc1nc2ccccc2s1)N/N=C/c1ccco1	-5%	6	-5%	·	20µM*	3%
O=C(NC1CCCCC1)C(c1ccc2ncccc2c1)N(Cc1ccc2c(c1)OCO2)C(=O)c1cccs1 (stereo unspecified)	5%[38.3 µM]	3	-14%	6	5µM*	2%
O=C(NC(=O)N1CCN(c2ccc(F)cc2)CC1)c1ccccc1	31%[38.3 µM]	?	-3%	5	-1%	-6%
Cc1cccc(NC(=O)c2c(NC(=O)c3ccccc3)sc3c2CCCC3)c1	·	·	·	-2	·	·
OCCNc1ncnc2nc[nH]c12	4%	·	-12%	·	1%[13.5 µM]	-1%[11.4 µM]
O=C(NCCNC(=O)C(c1ccccc1)c1ccccc1)c1ccco1	24%[38.3 µM]	?	-3%	7	40µM*	-7%
Cc1ccc(OCC(=O)N2CC3(C)CC2CC(C)(C)C3)cc1 (stereo unspecified)	0%	-100*	-13%	-4	5%	6%
CC1CCCN(Cc2c(O)ccc3c(=O)c(-c4ccc(Cl)cc4)c(C(F)(F)F)oc23)C1 (stereo unspecified)	·	·	·	-5	·	·
CC(C)c1ccc2oc(-c3ccc(NC(=O)c4cccc(Br)c4)cc3)nc2c1	·	·	·	-15	·	·
O=C(CSc1nc2ccccc2c(=O)n1CCC(=O)N1CCCCC1)NCc1ccccc1	12%	?	-11%	8	8.9µM*	-4%
C=CCOC(=O)c1cc(-c2ccc(/C=C3\C(=O)NC(=O)C(C#N)=C3C)o2)ccc1Cl	-3%[38.3 µM]	?	16µM*	-1	10µM*	-16%
Cc1cc(C)c2nc(C)cc(Nc3cccc(C(=O)O)c3)c2c1	·	·	·	-6	·	·
CCCCC(=O)Oc1ccc2oc(-c3ccc(OC)cc3)cc(=O)c2c1	·	·	·	-4	·	·
Cc1cccc(-c2noc(CCC(=O)NCC3CCCO3)n2)c1 (stereo unspecified)	18%[38.3 µM]	15	25µM*	13	1%	1%
O=c1cc(COc2ccc(Cl)c(Cl)c2)nc2sccn12	·	·	·	·	-7%	·
O=C(CSc1ncn[nH]1)Nc1ccc(Cl)c(Cl)c1	4%[38.3 µM]	?	-3%	5	4µM*	-4%
S=C(NC1CCCC1)N1CCN(c2ccccn2)CC1	-5%	-15	-13%	-13	-5%	3%
O=C(c1ccco1)N1CCN(c2ncnc3c2cnn3-c2ccccc2)CC1	25%[38.3 µM]	15	-7%	3	?	-1%
CN(C)c1ccc(C2NCCS2)cc1 (stereo unspecified)	-10%[38.3 µM]	?	-18%	-1	1µM*	3%
CCc1n(CC(O)COC2CCCCC2)c2ccccc2[n+]1C (stereo unspecified)	16%	·	·	·	?	·
O=C(O)CC1(CC(=O)NCc2cc(F)cc3c2OCOC3)CCCCC1	·	·	·	·	10µM*	·
SMILES	IMPase Li inh	PNC inhibitor	HPGD inh	IMPase inh	ALDH1A1 inh	12-hLO inh
O=S1(=O)C=C(Sc2nc3ccccc3s2)c2ccccc21	50%[38.3 µM]	?	?	15	14µM*	-12%
O=C(CCSc1ccc(Cl)cc1)N1CCCCCC1	5%[38.3 µM]	-25	10µM*	5	-7%	-10%
O=C(CCc1ccc(S(=O)(=O)NCc2ccccc2)cc1)NCC1CCCO1 (stereo unspecified)	-9%	-106*	-6%	·	-1%	0%
O=C(O)c1cc(C(=O)O)nc(C(=O)O)c1	-2%	·	-10%	·	-4%[13.5 µM]	-2%[11.4 µM]
COC(=O)c1ccccc1NC(=O)c1sc(N)nc1C	·	3	·	6	?	-1%
CCOc1ccc(NC(=O)CN2CCN(C3c4ccccc4-c4ccccc43)CC2)cc1	1%	7	-17%	-10	11µM*	-5%
Cc1ccccc1C=Nc1ccccc1C(N)=O	-11%	-86*	?	·	?	4%
Cc1ccc(C(C)C)n1C(=O)OC(C)(C)C	·	·	·	·	9%[13.5 µM]	·
O=C(CSc1nnc(Cc2ccccc2)o1)NC1CC2CCC1C2 (stereo unspecified)	14%[38.3 µM]	?	-11%	5	?	1%
CCN(CC)C(=O)c1sc(NC(=O)c2ccc(OC)c([N+](=O)[O-])c2)c(C#N)c1C	8%	0	18µM*	-1	-1%	-2%
CCOC(=O)c1c(C)nc(SCC(N)=O)c(C#N)c1-c1ccccc1	0%	-114*	0%	·	?	-4%
O=C(CN1CCN(Cc2ccc(F)cc2)C1=O)NCc1ccccc1	·	·	·	2	·	·
CSc1nc(=NC(C)=O)ss1	32%[38.3 µM]	51	?	-3	1.8µM*	-4%
Cc1ccc(NC(=O)CCCCCNS(=O)(=O)c2ccc(C)cc2)cc1	2%	29	-2%	·	?	-2%
N#C/C(=N\Nc1ccc(F)cc1)C(=N)N1CCCCCC1	6%	·	·	·	?	·
CCn1c(/C(C#N)=N/O)nc2ccccc21	5%	?	35µM*	·	20µM*	-5%
